# Results published in the supplement of paper PMC8728848.
# This excerpt belongs to a sample that is enriched for the strongest signals.
# How the values were obtained:
# Experiment in all cases: glycan array binding signal (z-score within array); higher = stronger binding
# Conditions in all cases: glycan notation: IUPAC condensed, linker removed
# [1] = target: Fuc(a1-2)Gal(b1-3)GlcNAc(b1-2)Man(a1-3)[Fuc(a1-2)Gal(b1-3)GlcNAc(b1-2)Man(a1-6)]Man(b1-4)GlcNAc(b1-4)GlcNAc
# Procedure, shortened: (§1)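 Negative Z-scores can be read as non-binding. The Z-score is calculated within each array and then averaged across arrays of one protein sequence at different concentrations or buffers and across linkers. Arrays, 3228 in all, were curated from the Consortium for Functional Glycomics database and kept only where the protein sequence was available.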
# Fuc(a1-2)Gal(b1-4)Glc = target: Fuc(a1-2)Gal(b1-4)Glc
# Procedure, shortened: as §1
# Fuc(a1-2)Gal(b1-4)Glc6S = target: Fuc(a1-2)Gal(b1-4)Glc6S
# Procedure, shortened: as §1
# Fuc(a1-2)Gal6S(b1-4)Glc = target: Fuc(a1-2)Gal6S(b1-4)Glc
# Procedure, shortened: as §1
# [2] = target: Fuc(a1-2)[Gal(a1-3)]Gal(b1-4)GlcNAc(b1-3)[Fuc(a1-2)[Gal(a1-3)]Gal(b1-4)GlcNAc(b1-6)]GalNAc
# Procedure, shortened: as §1
# [3] = target: Fuc(a1-2)[Gal(a1-3)]Gal(b1-4)GlcNAc(b1-6)GalNAc
# Procedure, shortened: as §1
# [4] = target: Fuc(a1-2)[GalNAc(a1-3)]Gal(b1-3)GalNAc(b1-3)Gal(a1-4)Gal(b1-4)Glc
# Procedure, shortened: as §1
# [5] = target: Fuc(a1-2)[GalNAc(a1-3)]Gal(b1-4)GlcNAc(b1-2)Man(a1-3)[Fuc(a1-2)[GalNAc(a1-3)]Gal(b1-4)GlcNAc(b1-2)Man(a1-6)]Man(b1-4)GlcNAc(b1-4)[Fuc(a1-6)]GlcNAc
# Procedure, shortened: as §1
# [6] = target: Fuc(a1-2)[GalNAc(a1-3)]Gal(b1-4)GlcNAc(b1-3)Gal(b1-4)GlcNAc
# Procedure, shortened: as §1
# [7] = target: Fuc(a1-2)[GalNAc(a1-3)]Gal(b1-4)GlcNAc(b1-3)Gal(b1-4)GlcNAc(b1-3)Gal(b1-4)GlcNAc
# Procedure, shortened: as §1
# [8] = target: Fuc(a1-2)[GalNAc(a1-3)]Gal(b1-4)GlcNAc(b1-6)GalNAc
# Procedure, shortened: as §1
# [9] = target: Fuc(a1-2)[GalNAc(a1-4)]Gal(b1-4)GlcNAc
# Procedure, shortened: as §1
# [10] = target: Fuc(a1-3)[Gal(b1-4)]GlcNAc(b1-2)Man
# Procedure, shortened: as §1
# [11] = target: Fuc(a1-3)[Gal(b1-4)]GlcNAc(b1-3)Gal(b1-4)[Fuc(a1-3)]GlcNAc(b1-3)Gal(b1-4)[Fuc(a1-3)]GlcNAc
# Procedure, shortened: as §1
# [12] = target: Fuc(a1-3)[Gal(b1-4)]GlcNAc6S
# Procedure, shortened: as §1
# Gal(a1-6)Glc = target: Gal(a1-6)Glc
# Procedure, shortened: as §1
# Gal(b1-3)GalNAc = target: Gal(b1-3)GalNAc
# Procedure, shortened: as §1
# [13] = target: Gal(b1-3)GlcNAc(b1-2)[Gal(b1-3)GlcNAc(b1-6)]Man(a1-6)[Gal(b1-3)GlcNAc(b1-2)Man(a1-3)]Man(b1-4)GlcNAc(b1-4)GlcNAc
# Procedure, shortened: as §1
# [14] = target: Gal(b1-3)GlcNAc(b1-3)Gal(b1-4)Glc
# Procedure, shortened: as §1
# [15] = target: Gal(b1-3)GlcNAc(b1-3)Gal(b1-4)GlcNAc(b1-2)[Gal(b1-3)GlcNAc(b1-3)Gal(b1-4)GlcNAc(b1-6)]Man(a1-6)[Gal(b1-3)GlcNAc(b1-3)Gal(b1-4)GlcNAc(b1-2)Man(a1-3)]Man(b1-4)GlcNAc(b1-4)[Fuc(a1-6)]GlcNAc
# Procedure, shortened: as §1
# [16] = target: Gal(b1-3)GlcNAc(b1-6)GalNAc
# Procedure, shortened: as §1
# [17] = target: Gal(b1-3)[Neu5Ac(b2-6)]GalNAc
# Procedure, shortened: as §1
# [18] = target: Gal(b1-4)GlcNAc(b1-2)Man(a1-3)[Gal(b1-4)GlcNAc(b1-2)Man(a1-6)][GlcNAc(b1-4)]Man(b1-4)GlcNAc(b1-4)[Fuc(a1-6)]GlcNAc
# Procedure, shortened: as §1
# [19] = target: Gal(b1-4)GlcNAc(b1-2)Man(a1-6)[GlcNAc(b1-2)Man(a1-3)]Man(b1-4)GlcNAc(b1-4)GlcNAc
# Procedure, shortened: as §1
# [20] = target: Gal(b1-4)GlcNAc(b1-2)Man(a1-6)[Man(a1-3)]Man(b1-4)GlcNAc(b1-4)GlcNAc
# Procedure, shortened: as §1
# [21] = target: Gal(b1-4)GlcNAc(b1-2)[Gal(b1-4)GlcNAc(b1-4)]Man(a1-3)[Gal(b1-4)GlcNAc(b1-2)[Gal(b1-4)GlcNAc(b1-6)]Man(a1-6)]Man(b1-4)GlcNAc(b1-4)GlcNAc
# Procedure, shortened: as §1
# [22] = target: Gal(b1-4)GlcNAc(b1-3)Gal(b1-3)GlcNAc
# Procedure, shortened: as §1
# [23] = target: Gal(b1-4)GlcNAc(b1-3)Gal(b1-4)GlcNAc(b1-3)Gal(b1-4)GlcNAc(b1-2)Man(a1-3)[Gal(b1-4)GlcNAc(b1-3)Gal(b1-4)GlcNAc(b1-3)Gal(b1-4)GlcNAc(b1-2)Man(a1-6)]Man(b1-4)GlcNAc(b1-4)GlcNAc
# Procedure, shortened: as §1
# [24] = target: Gal(b1-4)GlcNAc(b1-6)GalNAc
# Procedure, shortened: as §1
binder,measurement,setting,value
GS13686A-pdi-553-26-553 (Parabacteroides distasonis) (protein) NENPDKPTDDVNYNMNEPRLASTLRGGLIIEGNVEQRLKPLQIDFYSQMTVDGGGWGTKNYIQDDEWNNLVWEEYLKQIASINIVIRSLTEKDKDAYANTIAFARIWRVYVHTLAADKFGPMPFPAYEIVEANPPYKSLKDIYDEYFRELDAAINGFNDSAQPIFSDAGIDLIYKNDVSKWKRFANSLRLRLAVRLTEVDQEKCIAEANAAISSPAGLISDKADNAYMPPKADGSWGQDYNYTMFQITWSGPICMSKSVEKLVTNIGGVAWPQGVVNQTSGVAVSSVHPEKVDPRAPKIFQPGIENGDWKGLVYGPKAEEANTGIYQSKQCAELGFIIKDGYPYKSRPYDLFLSEEVHFLKAELYARGFIAGDAKSEYEAGVRASFATWGVTSEVDDYLTSTEKNEAGTSARYDDQQGAGNTALEKIITQKYIAGIPDLAQEGWNDKRRLNLPRLDVAVYRDQAVYNNNDKDILKSANFIKRMRYPTKESLINATEYEKGKSMLGGKGDIVSTPLWWDKNSNYCTSSK,glycan array binding signal (z-score),[1],0.144
same,glycan array binding signal (z-score),Fuc(a1-2)Gal(b1-4)Glc,-0.076
same,glycan array binding signal (z-score),Fuc(a1-2)Gal(b1-4)Glc6S,0.03
same,glycan array binding signal (z-score),Fuc(a1-2)Gal6S(b1-4)Glc,-0.226
same,glycan array binding signal (z-score),[2],0.003
same,glycan array binding signal (z-score),[3],0.081
same,glycan array binding signal (z-score),[4],-0.124
same,glycan array binding signal (z-score),[5],0.023
same,glycan array binding signal (z-score),[6],0.224
same,glycan array binding signal (z-score),[7],0.041
same,glycan array binding signal (z-score),[8],-0.281
same,glycan array binding signal (z-score),[9],1.95
same,glycan array binding signal (z-score),[10],-0.253
same,glycan array binding signal (z-score),[11],-0.035
same,glycan array binding signal (z-score),[12],-0.276
same,glycan array binding signal (z-score),Gal(a1-6)Glc,0.108
same,glycan array binding signal (z-score),Gal(b1-3)GalNAc,0.011
same,glycan array binding signal (z-score),[13],0.046
same,glycan array binding signal (z-score),[14],-0.082
same,glycan array binding signal (z-score),[15],1.83
same,glycan array binding signal (z-score),[16],1.97
same,glycan array binding signal (z-score),[17],1.03
same,glycan array binding signal (z-score),[18],1.35
same,glycan array binding signal (z-score),[19],0.027
same,glycan array binding signal (z-score),[20],-0.04
same,glycan array binding signal (z-score),[21],2.01
same,glycan array binding signal (z-score),[22],-0.133
same,glycan array binding signal (z-score),[23],0.45
same,glycan array binding signal (z-score),[24],-0.056
